Read-out in test [1]: urokinase plasminogen activator (uPA), PLAU (gene 5328)
In words: BSK_KF3CT_uPA: BioMAP Diversity Plus: KF3CT Assay for urokinase plasminogen activator (uPA) Biomarker Activity (AID 2283075). The settings on record: primary human keratinocytes with fibroblasts; actives raise or lower the signal. The essentials:
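ELISA read-out of uPA 24 h after dosing human skin keratinocytes co-cultured with foreskin fibroblasts. Signal change fitted both ways relative to DMSO; sulforhodamine B on parallel cultures marks overt cytotoxicity.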

Read-out in test [2]: CD40, CD40 (gene 958)
Kind of test: BSK_LPS_CD40: BioMAP Diversity Plus: LPS Assay for CD40 Biomarker Activity (AID 2283076). The settings on record: primary human HUVEC with PBMC; actives raise or lower the signal. In short, it runs like this:
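Primary human umbilical vein endothelial cells co-cultured with peripheral blood mononuclear cells, LPS-stimulated, were dosed with chemical and read 24 h later. CD40 levels were measured by ELISA and fitted bidirectionally against DMSO as negative control and baseline.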

Read-out in test [3]: E-selectin (Homo sapiens) (UniProt P16581)
In words: BSK_LPS_Eselectin: BioMAP Diversity Plus: LPS Assay for Eselectin Biomarker Activity (AID 2283077). As to conditions: primary human HUVEC with PBMC; actives raise or lower the signal. The essentials:
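Human umbilical vein endothelial cells co-cultured with peripheral blood mononuclear cells under LPS stimulation; E-selectin measured by ELISA 24 h after chemical dosing. Activity fitted bidirectionally against DMSO as negative control and baseline.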

Read-out in test [4]: Interleukin-8 (IL8), CXCL8 (gene 3576)
In words: BSK_LPS_IL8: BioMAP Diversity Plus: LPS Assay for Interleukin-8 (IL8) Biomarker Activity (AID 2283078). The settings on record: primary human HUVEC with PBMC; actives raise or lower the signal. The essentials:
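Human umbilical vein endothelial cells co-cultured with PBMC were stimulated with LPS; IL-8 levels were measured by ELISA 24 h after chemical dosing. Activity was fitted bidirectionally against DMSO as negative control and baseline.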

Test [5] is described as follows: BSK_LPS_SRB: Viability Assessment in the BioMAP Diversity Plus: LPS Assay (AID 2283079).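 Note: total protein by sulforhodamine B absorbance as a cytotoxicity measure; measured one day after compound addition.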 As to conditions: primary human HUVEC with PBMC. The essentials:
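Human umbilical vein endothelial cells co-cultured with PBMC (LPS system) were dosed for 24 h. Total protein was stained with 0.1% sulforhodamine B after 10% TCA fixation, read at 560 nm, and fitted bidirectionally against DMSO baseline.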

Read-out in test [6]: Interleukin-1 alpha (IL1a), IL1A (gene 3552)
In words: BSK_LPS_IL1a: BioMAP Diversity Plus: LPS Assay for Interleukin-1 alpha (IL1a) Biomarker Activity (AID 2283080). The settings on record: primary human HUVEC with PBMC; actives raise or lower the signal. The essentials:
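Human umbilical vein endothelial cells co-cultured with peripheral blood mononuclear cells were LPS-stimulated and exposed to test chemicals for 24 h. IL-1 alpha was quantified by ELISA, with bidirectional curve fitting against DMSO as the negative control and baseline.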

Read-out in test [7]: Monocyte Chemoattractant Protein-1 (MCP1), CCL2 (gene 6347)
In words: BSK_LPS_MCP1: BioMAP Diversity Plus: LPS Assay for Monocyte Chemoattractant Protein-1 (MCP1) Biomarker Activity (AID 2283081).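 For AC50: co-culture stimulated with LPS; secreted MCP-1 protein quantified by ELISA in culture supernatant.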 As to conditions: primary human HUVEC with PBMC; actives raise or lower the signal. In short, it runs like this: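 HUVEC plus PBMC co-culture (human primary cells, LPS system) exposed to test chemical for 24 h; MCP-1 measured by ELISA. Bidirectional curve fitting against DMSO baseline; parallel SRB total-protein staining flags overt cytotoxicity.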

The nature of test [8]: BSK_LPS_PGE2: BioMAP Diversity Plus: LPS Assay for Prostaglandin E2 (PGE2) Biomarker Activity (AID 2283082). As to conditions: primary human HUVEC with PBMC; actives raise or lower the signal. In short, it runs like this:
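Primary human endothelial cells and blood mononuclear cells, co-cultured with LPS, receive test chemical; PGE2 ELISA follows at 24 h, with SRB-stained parallel cultures flagging cytotoxicity.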

Read-out in test [9]: Macrophage colony-stimulating factor (MCSF), CSF1 (gene 1435)
In words: BSK_LPS_MCSF: BioMAP Diversity Plus: LPS Assay for Macrophage colony-stimulating factor (MCSF) Biomarker Activity (AID 2283083). As to conditions: primary human HUVEC with PBMC; actives raise or lower the signal. In short, it runs like this:
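Human umbilical vein endothelial cells co-cultured with peripheral blood mononuclear cells were exposed to compound for 24 h. M-CSF levels were measured by ELISA, and bidirectional curve fitting used DMSO as the negative control and baseline.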

Read-out in test [10]: Tissue Factor, F3 (gene 2152)
In words: BSK_LPS_TissueFactor: BioMAP Diversity Plus: LPS Assay for Tissue Factor Biomarker Activity (AID 2283084). The settings on record: primary human HUVEC with PBMC; actives raise or lower the signal. The essentials:
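Human umbilical vein endothelial cells co-cultured with peripheral blood mononuclear cells were dosed and stimulated with LPS. Cell-surface CD142 was quantified by ELISA at 24 h. Activity was fitted bidirectionally against DMSO baseline.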

Read-out in test [11]: Tumor necrosis factor (Homo sapiens) (UniProt P01375)
Kind of test: BSK_LPS_TNFa: BioMAP Diversity Plus: LPS Assay for Tumour Necrosis Factor alpha (TNFa) Biomarker Activity (AID 2283085). As to conditions: primary human HUVEC with PBMC; actives raise or lower the signal. The essentials: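 ELISA-based TNFa endpoint in a human endothelial–PBMC co-culture sampled 24 h post-exposure. Curves were fitted in both directions using DMSO as baseline of activity.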

Read-out in test [12]: Vascular cell adhesion molecule 1 (VCAM1), VCAM1 (gene 7412)
Kind of test: BSK_LPS_VCAM1: BioMAP Diversity Plus: LPS Assay for Vascular cell adhesion molecule 1 (VCAM1) Biomarker Activity (AID 2283086). The settings on record: primary human HUVEC with PBMC; actives raise or lower the signal. In short, it runs like this:
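Measured by ELISA: VCAM-1 in LPS-activated HUVEC/PBMC co-cultures 24 h after treatment. Values reflect bidirectional fitting with DMSO as baseline.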

Read-out in test [13]: CD38, CD38 (gene 952)
Kind of test: BSK_SAg_CD38: BioMAP Diversity Plus: SAg Assay for CD38 Biomarker Activity (AID 2283087). As to conditions: primary human HUVEC with PBMC; actives raise or lower the signal. In short, it runs like this:
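Measures CD38 on a human endothelial/PBMC co-culture driven by SEB and TSST-1, 24 h after compound exposure, using ELISA with fluorescence detection; DMSO defines baseline for bidirectional curve fitting.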

Read-out in test [14]: CD40, CD40 (gene 958)
Kind of test: BSK_SAg_CD40: BioMAP Diversity Plus: SAg Assay for CD40 Biomarker Activity (AID 2283088). The settings on record: primary human HUVEC with PBMC; actives raise or lower the signal. In short, it runs like this:
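Human umbilical vein endothelial cells co-cultured with PBMC; CD40 levels measured by ELISA with fluorescence read-out 24 h after chemical dosing. Gain or loss of signal fitted bidirectionally against DMSO baseline.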

Read-out in test [15]: Monocyte Chemoattractant Protein-1 (MCP1), CCL2 (gene 6347)
Kind of test: BSK_SAg_MCP1: BioMAP Diversity Plus: SAg Assay for Monocyte Chemoattractant Protein-1 (MCP1) Biomarker Activity (AID 2283090). As to conditions: primary human HUVEC with PBMC; actives raise or lower the signal. In short, it runs like this: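 Values derive from bidirectional fitting of ELISA-measured MCP1 against DMSO controls. Readings were taken 24 h after dosing human vascular endothelial cells co-cultured with peripheral blood mononuclear cells under superantigen stimulation.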

Read-out in test [16]: E-selectin (Homo sapiens) (UniProt P16581)
In words: BSK_SAg_Eselectin: BioMAP Diversity Plus: SAg Assay for Eselectin Biomarker Activity (AID 2283091). The settings on record: primary human HUVEC with PBMC; actives raise or lower the signal. The essentials: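 HUVEC co-cultured with PBMC, compound dosed then read at 24 h; E-selectin measured by ELISA. Activity fitted bidirectionally against DMSO as negative control and baseline.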

Read-out in test [17]: Monokine induced gamma interferon (MIG), CXCL9 (gene 4283)
Kind of test: BSK_SAg_MIG: BioMAP Diversity Plus: SAg Assay for Monokine induced gamma interferon (MIG) Biomarker Activity (AID 2283092). As to conditions: primary human HUVEC with PBMC; actives raise or lower the signal. The essentials: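 HUVEC plus human PBMC co-culture, chemicals dosed and MIG (CXCL9) quantified by ELISA at 24 h. Bidirectional curve fitting against DMSO as negative control and baseline, so both gain and loss of signal count as activity.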

Test [18] can be described thus: BSK_SAg_PBMCCytotoxicity: PBMC Cytotoxicity Assessment in the BioMAP Diversity Plus: SAg Assay (AID 2283093).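 Note: PBMC viability measured as Alamar Blue reduction fluorescence at 546/580 nm; fitted both ways against DMSO so a hit may be loss or gain of signal.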 As to conditions: primary human HUVEC with PBMC. In short, it runs like this:
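Alamar Blue reduction (6 h, ex/em 546/580 nm) read after 90 h culture of PBMC pre-dosed 1 h then stimulated with SEB plus TSST-1, 20 ng/mL each. Gain or loss of signal fitted relative to DMSO.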

Read-out in test [19]: Interleukin-8 (IL8), CXCL8 (gene 3576)
Kind of test: BSK_SAg_IL8: BioMAP Diversity Plus: SAg Assay for Interleukin-8 (IL8) Biomarker Activity (AID 2283094). The settings on record: primary human HUVEC with PBMC; actives raise or lower the signal. The essentials:
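Primary human endothelial cells with PBMC, exposed 24 h; IL-8 determined by ELISA, analysed bidirectionally relative to DMSO.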

Test [20] can be described thus: BSK_SAg_Proliferation: Cell Proliferation Assessment in the BioMAP Diversity Plus: SAg Assay (AID 2283095).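 Note: relative cell number as total protein by SRB absorbance in sub-confluent culture.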 The settings on record: primary human HUVEC with PBMC. The essentials: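 A human primary co-culture of umbilical vein endothelium and blood mononuclear cells receives compound; relative cell number is quantified at 96 h by SRB staining and 560 nm absorbance, with DMSO-referenced bidirectional curve fitting.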

Some compounds were tested as several samples or in several runs, with calls that do not always agree. Calls of active or inactive are those of the source. Rule for the calls: active = hit-call score of the fitted dose curve at least 0.9, where 1 is the maximum; inactive = score below 0.9.

Sequence of E-selectin (Homo sapiens) (P16581 whole entry, looked up): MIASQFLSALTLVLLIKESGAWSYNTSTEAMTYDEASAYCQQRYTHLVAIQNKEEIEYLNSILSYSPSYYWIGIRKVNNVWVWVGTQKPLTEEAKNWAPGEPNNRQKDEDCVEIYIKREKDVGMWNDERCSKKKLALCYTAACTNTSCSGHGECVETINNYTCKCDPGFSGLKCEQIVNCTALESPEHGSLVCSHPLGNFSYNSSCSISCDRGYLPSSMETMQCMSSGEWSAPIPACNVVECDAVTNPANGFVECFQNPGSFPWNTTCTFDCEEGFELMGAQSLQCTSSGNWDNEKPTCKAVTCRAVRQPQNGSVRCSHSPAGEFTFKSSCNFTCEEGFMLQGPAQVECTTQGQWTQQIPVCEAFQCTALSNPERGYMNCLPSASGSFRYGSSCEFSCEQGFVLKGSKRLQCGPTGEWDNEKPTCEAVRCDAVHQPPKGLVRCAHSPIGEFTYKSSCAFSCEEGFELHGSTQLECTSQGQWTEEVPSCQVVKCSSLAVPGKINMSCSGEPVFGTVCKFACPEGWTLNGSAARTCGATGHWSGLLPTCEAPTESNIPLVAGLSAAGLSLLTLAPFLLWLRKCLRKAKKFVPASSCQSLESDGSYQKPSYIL
Sequence of Tumor necrosis factor (Homo sapiens) (P01375 whole entry, looked up): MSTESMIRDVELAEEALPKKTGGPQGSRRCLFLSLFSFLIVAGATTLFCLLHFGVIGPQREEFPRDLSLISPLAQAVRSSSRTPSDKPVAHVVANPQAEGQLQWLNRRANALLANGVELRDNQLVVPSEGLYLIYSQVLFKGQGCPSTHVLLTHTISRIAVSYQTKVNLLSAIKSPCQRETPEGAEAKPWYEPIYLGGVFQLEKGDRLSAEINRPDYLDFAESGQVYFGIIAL

For `C=CCOc1c(Br)cc(Br)cc1Br`, the AC50 in test [1] was 28600 nM (active); in [7], 54 nM (active). The outcome in [2], in [3], in [4], in [5], in test [6] and in test [8] was inactive. Also, the result in [9], in test [10], in test [11], in test [12], in [13] and in test [14] was inactive. Moreover, the result in [15], in [16], in [17], in test [18], in test [19] and in [20] was inactive.

For the molecule `CN1C(=O)N(C)C(O)C1O` (stereo unspecified), the outcome in [1], in test [2], in test [3], in test [4], in [5] and in test [6] was inactive. The result in [7], in test [8], in test [9], in test [10], in test [11] and in test [12] was inactive. The result in test [13], in test [14], in [15], in test [16], in test [17] and in test [18] was inactive. Moreover, the result in test [19] and in [20] was inactive. In [2], the AC50 was 1500 nM (active).

A word on the AC50: it is the concentration giving half of the maximal activity seen.

Values taken from PubChem BioAssay (EPA / NIEHS).
